# Experimental data reported in PubChem BioAssay AID504333 (National Center for Advancing Translational Sciences (NCATS), 2011).
# The whole screen tested about 360,000 compounds, of which about 16,000 (4.4%) were called active. Entries that show only a call come without a potency. Not shown: some 9% with an inconclusive outcome. Calls follow the shape of the dose curve; as a rule, active = well fitted inhibition curve with a large enough effect; inconclusive = small, poorly fitted or top-dose-only effect; inactive = no such curve, though single readings can be large or run the other way. Many of the other results were omitted from the sample, so actives are more common in it than they were.
# Biological target: Bromodomain adjacent to zinc finger domain protein 2B (Homo sapiens) (UniProt Q9UIF8)
# Experiment: qHTS Assay for Inhibitors of BAZ2B; also: nearly all actives have a fitted effect of over 60% in size
# Conditions: AlphaScreen BAZ2B-H3K14Ac peptide displacement; series mostly up to 114 µM
# Method in brief: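 BAZ2B (50 nM) with biotin-H3(5-23)K14Ac peptide (50 nM) in PBS pH 7.4, 0.01% Tween-20, preformed 30 min, then compound 30 min at room temperature; top concentration 110uM. AlphaScreen streptavidin donor/nickel chelate acceptor beads (10 ug/mL final), 20 min dark, signal read.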
# Potency is read from the fitted curve at half-maximal effect.
# Bromodomain adjacent to zinc finger domain protein 2B (Homo sapiens), sequence (Q9UIF8 whole entry, looked up, the tested form may be a part): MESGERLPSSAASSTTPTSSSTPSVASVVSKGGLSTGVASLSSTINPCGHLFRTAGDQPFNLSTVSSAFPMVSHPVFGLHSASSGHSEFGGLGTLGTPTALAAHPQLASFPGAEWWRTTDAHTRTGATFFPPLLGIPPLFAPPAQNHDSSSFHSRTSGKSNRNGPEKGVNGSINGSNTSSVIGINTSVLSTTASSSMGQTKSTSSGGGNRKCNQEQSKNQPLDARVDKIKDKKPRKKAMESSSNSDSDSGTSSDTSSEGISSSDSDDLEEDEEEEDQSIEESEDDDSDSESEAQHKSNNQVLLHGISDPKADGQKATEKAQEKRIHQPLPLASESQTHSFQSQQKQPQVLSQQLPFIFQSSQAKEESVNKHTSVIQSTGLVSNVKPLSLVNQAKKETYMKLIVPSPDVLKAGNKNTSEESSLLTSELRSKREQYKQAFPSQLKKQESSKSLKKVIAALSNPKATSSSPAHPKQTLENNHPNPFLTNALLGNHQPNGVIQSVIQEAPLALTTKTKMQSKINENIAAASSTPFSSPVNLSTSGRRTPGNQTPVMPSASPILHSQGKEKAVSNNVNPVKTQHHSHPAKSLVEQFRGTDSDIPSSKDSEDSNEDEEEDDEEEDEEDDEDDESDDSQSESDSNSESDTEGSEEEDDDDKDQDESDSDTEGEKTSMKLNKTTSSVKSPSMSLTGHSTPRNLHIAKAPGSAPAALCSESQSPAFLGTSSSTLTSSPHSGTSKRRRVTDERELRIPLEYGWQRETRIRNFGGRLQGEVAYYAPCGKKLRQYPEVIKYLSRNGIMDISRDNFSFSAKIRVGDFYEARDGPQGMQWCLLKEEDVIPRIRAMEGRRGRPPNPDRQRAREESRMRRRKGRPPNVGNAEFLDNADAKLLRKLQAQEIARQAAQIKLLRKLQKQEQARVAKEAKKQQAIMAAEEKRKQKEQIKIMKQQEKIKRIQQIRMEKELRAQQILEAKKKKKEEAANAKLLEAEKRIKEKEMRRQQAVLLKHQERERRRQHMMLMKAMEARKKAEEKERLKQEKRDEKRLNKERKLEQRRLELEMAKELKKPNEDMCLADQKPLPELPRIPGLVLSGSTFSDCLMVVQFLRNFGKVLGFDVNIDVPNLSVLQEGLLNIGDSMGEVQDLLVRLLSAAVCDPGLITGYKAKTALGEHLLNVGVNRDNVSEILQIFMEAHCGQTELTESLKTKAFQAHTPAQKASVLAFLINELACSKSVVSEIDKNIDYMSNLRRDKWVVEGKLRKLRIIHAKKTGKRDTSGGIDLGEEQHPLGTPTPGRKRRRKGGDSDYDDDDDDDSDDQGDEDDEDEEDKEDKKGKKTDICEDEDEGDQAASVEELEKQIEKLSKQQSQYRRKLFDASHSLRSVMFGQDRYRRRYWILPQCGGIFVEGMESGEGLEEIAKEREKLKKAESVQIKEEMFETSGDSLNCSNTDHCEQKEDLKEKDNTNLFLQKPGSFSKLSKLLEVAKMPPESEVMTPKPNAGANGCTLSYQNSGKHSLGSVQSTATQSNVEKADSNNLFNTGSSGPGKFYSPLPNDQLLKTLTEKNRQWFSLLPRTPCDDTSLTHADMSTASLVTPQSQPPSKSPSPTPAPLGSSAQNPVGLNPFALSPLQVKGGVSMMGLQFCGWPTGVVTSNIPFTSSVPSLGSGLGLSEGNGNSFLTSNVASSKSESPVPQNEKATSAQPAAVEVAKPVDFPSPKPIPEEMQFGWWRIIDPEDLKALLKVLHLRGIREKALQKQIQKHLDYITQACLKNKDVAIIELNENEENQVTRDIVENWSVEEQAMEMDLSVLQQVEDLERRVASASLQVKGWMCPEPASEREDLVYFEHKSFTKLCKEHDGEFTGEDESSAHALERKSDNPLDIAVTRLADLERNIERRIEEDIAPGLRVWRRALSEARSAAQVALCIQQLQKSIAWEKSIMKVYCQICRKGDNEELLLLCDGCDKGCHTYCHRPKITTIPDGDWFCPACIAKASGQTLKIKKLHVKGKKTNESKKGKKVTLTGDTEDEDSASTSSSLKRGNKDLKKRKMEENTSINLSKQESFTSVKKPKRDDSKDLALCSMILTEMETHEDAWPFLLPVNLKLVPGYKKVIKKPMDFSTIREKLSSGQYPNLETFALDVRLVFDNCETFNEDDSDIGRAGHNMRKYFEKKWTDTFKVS
row,Compound,Potency
1,COc1ccc(CC(=O)NCCc2sc3nc(-c4ccc(OC)cc4)nn3c2C)cc1,inactive
2,O=C(CNC(=O)c1ccc2ccccc2c1)Nc1ncccc1O,50.1 µM (active)
3,COc1ccc(OC)c(-c2csc(-c3c(N)c(C(=O)c4ccccc4)n4ccccc34)n2)c1,inactive
4,CNc1ccc(-c2nc(-c3ccccc3C)no2)cc1[N+](=O)[O-],inactive
5,Cc1cccc(-n2cnc(C(=O)Nc3cccnc3)c2)n1,inactive
6,COCCCn1c(SCC(=O)NC2CCCC2)nnc1-c1ccccc1,inactive
7,COc1cc(C(=O)Nc2ccc(OCc3cc(=O)n4ccc(C)cc4n3)cc2)cc(OC)c1OC,inactive
8,O=C(N/N=C/c1ccc(Br)o1)c1cncc(Br)c1,inactive
9,Cc1cc(C)cc(NS(=O)(=O)c2cc3c(cc2C)NC(=O)CO3)c1,inactive
10,Cc1cc(C(=O)CSc2nc(N)cc(=O)[nH]2)c(C)n1Cc1ccco1,inactive
11,OC(CNCc1ccc2c(c1)OCO2)COc1ccccc1 (centres undefined),inactive
12,O=C(Nc1nc(-c2cccnc2)cs1)c1ccccc1F,inactive
13,COCCNC(=O)/C(C#N)=C/c1cccc(OCc2ccccc2)c1,inactive
14,COc1ccc(N2CCN(C(=O)c3ccc(N4CCCCS4(=O)=O)cc3)CC2)cc1,50.1 µM (active)
15,Cc1ccc(Cl)cc1N1CCN(C(=O)c2cnc3c(-c4ccc(F)cc4)c(C)nn3c2C)CC1,inactive
16,COc1ccccc1CNC(=O)CCCCn1c(=O)c2ccccc2n(CC(=O)Nc2cc(Cl)ccc2C)c1=O,inactive
17,Cc1cc(/C=C2/SC(=O)N(CC(=O)N3CCCC3)C2=O)c(C)n1C,inactive
18,CCCCN(CC)CCCNC(=O)c1nn(C)c2c1CSc1ccccc1-2,inactive
19,COc1ccc(N2CCN(C(=O)/C(C#N)=C/c3ccccc3)CC2)cc1,50.1 µM (active)
20,CCc1nnc(NS(=O)(=O)c2ccc(NC(=S)NC(=O)c3cccs3)cc2)s1,inactive
21,Cc1ccc(-c2nn(-c3ccccc3)cc2/C=C2\SC(=S)N(CCCCCC(=O)O)C2=O)o1,6.31 µM (active)
22,Cc1ccc(CN(C(=O)c2ccccc2[N+](=O)[O-])c2ccccn2)cc1,inactive
23,CCc1nn(CC(=O)Nc2cc(C)cc(C)c2)c(=O)c2cc3sccc3n12,inactive
24,Cc1oc(-c2ccccc2F)nc1CS(=O)CC(=O)NCCN1CCCCC1C (centres undefined),inactive
25,O=C(CN1C(=O)S/C(=C\c2ccccc2Cl)C1=O)NC1C=CS(=O)(=O)C1 (centres undefined),inactive
26,COc1ccc(Cl)cc1NC(=O)CSc1nc(=O)[nH]c2c1CCCC2,inactive
27,COc1ccc(-c2nn(-c3ccccc3)cc2CN2CCCO2)c(F)c1,inactive

row,Compound,Potency
1,COc1ccc2c(c1OC)C(=O)N(c1ncn[nH]1)C2,56.2 µM (active)
2,Cc1cc(/C=N/Nc2ccc([N+](=O)[O-])cn2)c(C)n1-c1cccc(C(=O)O)c1,44.7 µM (active)
3,CC(C)c1ccc(Nc2ncccc2C#N)cc1,inactive
4,CCc1ccc(C2CC(=O)c3c([nH]c(C(=O)OCc4ccc(C)cc4)c3C)C2)cc1 (centres undefined),inactive
5,CCN(c1ncnc2c1cnn2-c1ccc(C)cc1)C1CCCCC1,inactive
6,Cc1ccc(CNC(=O)Cn2c(=O)ccc3cc(S(=O)(=O)N4CCCC4)ccc32)cc1,inactive
7,Cc1ccccc1C(=O)Nc1ccc(N2CCCCCC2)cc1,31.6 µM (active)
8,Cc1c(C)n(Cc2ccc(Cl)cc2)c2ccc(C(=O)N3CCN(c4ccccc4F)CC3)cc12,inactive
9,Cc1ccc(NC(=O)c2ccc3[nH]c(C)cc(=O)c3c2)c(C)c1,inactive
10,Cc1ccc(COc2ccc(/C=N/NC(=O)CN3CCCCC3)cc2)cc1,inactive
11,O=C(CC1N=C2c3ccccc3N=C(SCc3cccc(Cl)c3)N2C1=O)NCc1ccc2c(c1)OCO2 (centres undefined),inactive
12,Cc1ccc(-c2c[n+](CC(=O)Nc3ccccc3)c3n2CCC3)cc1,inactive
13,COc1ccc(Cl)cc1NC(=O)CN(C)C(=O)c1cc2ccccc2cc1OC,inactive
14,Cc1c(C(=O)c2cccc([N+](=O)[O-])c2)c2ccccn2c1CCC#N,50.1 µM (active)
15,O=S(=O)(c1ccc(Br)cc1)c1nnn2c1nc(N1CCOCC1)c1sccc12,inactive
16,COc1ccccc1-c1ccnc2[nH]n(-c3ccccc3)c(=O)c12,inactive
17,CCc1nc2ccc(C(=O)N3CCN(c4cc(Cl)ccc4C)CC3)cc2nc1CC,inactive
18,O=C(NCc1ccc(Cl)cc1)c1cc2c(nc3sccn32)s1,inactive
19,COc1ccc(Cn2c(C(=O)O)c(CNCc3cccc(OC)c3)c3ccc(C)cc32)cc1,inactive
20,COc1ccc2c(Sc3ccc(C)cc3)c(C(=O)NC(C)c3ccccc3)[nH]c2c1 (centres undefined),inactive
21,Cc1ccsc1C(=O)NCCc1ccco1,56.2 µM (active)
22,CCc1nnc(NS(=O)(=O)c2ccc(NS(=O)(=O)c3ccccc3)cc2)s1,inactive
23,O=[N+]([O-])c1ccccc1S(=O)(=O)Nc1cccc2cccnc12,25.1 µM (active)
24,Cn1c(=O)n(Cc2c(F)cccc2Cl)c(=O)c2c1nc1n2CCN1c1ccc(F)cc1,inactive
25,COc1cccc2c1cc1c(=O)n(CC(=O)N3CCN(c4ccccc4)CC3)nc(C)n12,inactive
26,Cc1ccc(C(=O)NC(=S)Nc2ccc(N3CCOCC3)cc2)cc1,14.1 µM (active)
27,O=c1[nH]c2cc(Br)ccc2n2cccc12,inactive
